# Compound activity (PubChem)
# Cruzain inh Det: cruzain (T. cruzi) inhibition with detergent. 200,000 tested, 0.43% active. purified cruzain, Z-FR-AMC fluorescence, 0.01% Triton. P25779. Potency, µM, without a hit: max response, negative = inhibition, hits mostly inhibitors;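 further: plate controls were neutral wells for no effect and buffer without enzyme for full effect; nearly all actives have a fitted effect of over 40% in size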
# Target sequence (P25779 123-467 limits assumed): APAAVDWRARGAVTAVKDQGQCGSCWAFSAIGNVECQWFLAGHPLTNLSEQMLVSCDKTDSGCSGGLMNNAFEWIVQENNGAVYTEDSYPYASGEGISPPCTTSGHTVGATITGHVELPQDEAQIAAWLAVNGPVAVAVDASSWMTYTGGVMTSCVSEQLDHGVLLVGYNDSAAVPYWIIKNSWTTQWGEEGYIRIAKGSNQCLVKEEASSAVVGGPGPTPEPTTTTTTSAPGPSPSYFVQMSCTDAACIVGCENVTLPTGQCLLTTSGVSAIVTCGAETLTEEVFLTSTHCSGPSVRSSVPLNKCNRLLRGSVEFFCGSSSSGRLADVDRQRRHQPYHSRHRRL
#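 Purified cruzain (1.5 nM final) was preincubated with compounds for 15 min at room temperature in 100 mM sodium acetate pH 5.5, 5 mM DTT, 0.01% Triton X-100. Reaction started with 2 uM Z-FR-AMC; AMC fluorescence change over 60 s gave activity.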
# Cruzain inh noDet: cruzain (T. cruzi) inhibition without detergent | purified cruzain, Z-FR-AMC fluorescence, no detergent | Potency, µM, without a hit: max response, negative = inhibition, actives largely listed as inhibitors | 200,000 tested, 2.3% active | AID 1476;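 further: plate controls were enzyme without inhibitor for no effect and buffer without enzyme for full effect; nearly all actives have a fitted effect of over 40% in size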
#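 Purified cruzain at 1.5 nM, pre-incubated 15 min with compound at room temperature in 100 mM sodium acetate pH 5.5, 5 mM DTT, 0.00005% Triton X-100. Reaction started with 2 uM Z-FR-AMC; AMC fluorescence increase over 60 s gives rate.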
# The depositor's hits bear a star; ? = inconclusive. The list is not random: actives were taken first. Their share in the collection is about 2.4%. The call rests on the fitted dose curve; in most records, active means well fitted curve in the direction sought with a large enough effect; inconclusive means small, poorly fitted or top-dose-only effect, or another doubt; inactive means no such curve, though single readings can be large; an effect the other way counts as inactive or inconclusive. Potency means the concentration at half of the fitted maximal effect.
SMILES,Cruzain inh Det,Cruzain inh noDet
O=C(CN1C(=O)COc2ccc(Cl)cc21)Nc1cccc(C(=O)O)c1,-1%,2%
O=C(Cn1c(=O)c2cccn2c2ccccc21)NCCc1ccccc1,-5%,16µM*
N#Cc1ccc(Oc2nc(C#N)cc(-c3ccccc3)n2)cc1,14µM*,-23%
Cn1c(=O)c2c(-c3ccc(Br)cc3)n(CCc3ccccc3)cc2n(C)c1=O,-14%,?
O=C(Nc1ncc(Cc2cccc(Cl)c2)s1)c1ccc([N+](=O)[O-])cc1,-3%,?
NC(=S)N/N=C/C=C/c1ccccc1,25µM*,16µM*
CN(C)S(=O)(=O)c1ccc(C(=O)Nc2nc(-c3cc4ccccc4o3)cs2)cc1,-7%,?
CCOc1ccc(NC(=O)Cn2c(=O)n(Cc3nc(-c4ccccc4)no3)c(=O)c3cc4c(cc32)OCO4)cc1,-2%,-17%
COc1ccc(Nc2oc(-c3ccc(COc4ccccc4)o3)nc2C#N)cc1,2%,?
O=S(=O)(Cc1ccccc1)N1CCn2c(nc3ccccc32)C1,2%,-20%
Cc1ccc(NC(=O)c2cc(S(=O)(=O)N3CCC4(CC3)OCCO4)ccc2F)cc1Cl,0%,?
COc1ccccc1-c1ccc2ncnc(Nc3ccccc3)c2c1,-10%,17%
CSc1nc2sc3c(c2c(=O)n1-c1ccc(C)cc1)CCCC3,1%,16%
O=C(O)CNC(=O)/C(=C/c1ccco1)NC(=O)/C=C/c1ccccc1,-6%,2%
COc1ccc(-n2ncc3c2ncn2nc(-c4ccc(OC)c(OC)c4)nc32)cc1,-1%,-10%
Cc1ccc(/C(C#N)=C/c2cccc([N+](=O)[O-])c2)cc1,2%,1%
COc1ccc(-n2c(CNc3ccc(C)cc3)nnc2SCC(=O)Nc2nc(-c3ccccc3)cs2)cc1,2%,6.3µM*
Cc1cccc2cc(C#N)c(NCCNC(=S)NCCCN3CCOCC3)nc12,-8%,-3%
N#Cc1c(-c2ccco2)nc(SCC(=O)Nc2cccc(Cl)c2)[nH]c1=O,-20%,1%
CN(C)C1C(=O)C(C(N)=O)=C(O)[C@@]2(O)C(=O)C3=C(O)c4c(O)ccc(Cl)c4[C@@H](O)C3C[C@@H]12 (some centres not stated),-7%,9%
O=C(Cn1c(=O)n(Cc2nc(-c3ccccc3)no2)c(=O)c2cc3c(cc21)OCO3)Nc1cccc(C(F)(F)F)c1,1%,5µM*
COc1ccc(CCCc2nnc(SCC(=O)Nc3cc(F)ccc3C)o2)cc1,-7%,1%
COc1cc2ccccc2cc1C(=O)N1CCN(c2nc3ccc(F)cc3s2)CC1,-17%,-12%
Cc1ccc(N2C(=O)CC(c3ccccc3F)C3=C2COC3=O)cc1Cl (configuration not stated),0%,-10%
COc1ccc(Cl)cc1NC(=O)COC(=O)CNC(=O)c1ccc([N+](=O)[O-])c(C)c1,20µM*,?
SMILES,Cruzain inh Det,Cruzain inh noDet
CCOC(=O)c1c(NC(=O)c2ccc(C)cc2)sc2c1CCCCC2,0%,-1%
NC(=O)c1ccccc1NC(=O)CN1c2ccccc2S(=O)(=O)c2ccccc21,-3%,-8%
O=C(NCCC1=CCCCC1)C1CCN(S(=O)(=O)c2cccc3nsnc23)CC1,-1%,25µM*
O=c1nc(Nc2ccccc2)sc2ccc([N+](=O)[O-])cc12,-3%,10µM*
[ClH+][Cu][ClH+].[Cu].[OH2+]c1ccc2ccccc2c1CN1CCCCC1.[OH2+]c1ccc2ccccc2c1CN1CCCCC1,1%,-5%
COc1ccc(N(C)S(=O)(=O)c2cccc(C(=O)OC(C(=O)Nc3cc(C)cc(C)c3)c3ccccc3)c2)cc1 (configuration not stated),3%,10µM*
COc1ccc(C2c3c(-c4ccccc4O)n[nH]c3C(=O)N2CCc2ccc(OC)c(OC)c2)cc1 (configuration not stated),-5%,6%
Cc1nnc(SCC2=C(C(=O)O)N3C(=O)C(NC(=O)Cn4cnnn4)[C@@H]3SC2)s1 (some centres not stated),3%,-3%
COc1ccccc1N1CCN(C(CNC(=O)C(=O)NCCCN(C)C)c2cccnc2)CC1 (configuration not stated),-2%,13%
Cc1ccc2nc(N3CCN(c4ccc(F)cc4)CC3)c3nnnn3c2c1,-2%,-10%
C=C(C)CN=C1SC(C(=O)Nc2sc3c(c2C(=O)OC)CCC3)C(N)=C1C(N)=O (configuration not stated),-5%,-18%
Cc1ccc2c(c1)c(=O)c1c3n2CCN(C(=O)CCl)C3CC1 (configuration not stated),16µM*,-22%
COc1ccc(Nc2oc(COc3ccccc3F)nc2C#N)cc1,-21%,25µM*
COc1ccc(Cn2nnnc2C(c2cccs2)N2CCN(c3ccccc3)CC2)cc1 (configuration not stated),0%,9%
COC(=O)N1[C@H](Cc2ccccc2)C=C[C@]1(C)C(=O)NCc1ccc(N(C)C)cc1,-2%,10%
CCOc1ccc(CCNC(=O)CSc2nnnn2-c2ccccc2)cc1OCC,2%,?
COc1ccc(-n2c(=O)c(-c3cccs3)nc3cnc(N4CCNCC4)nc32)cc1,-3%,-9%
Cc1cc2nn(-c3ccc(F)cc3)nc2cc1NC(=O)c1cccc2c(Cl)cccc12,1%,-1%
O=C(C#Cc1ccccc1)c1cccc([N+](=O)[O-])c1,13µM*,-16%
CCNc1ncc2nc(C)c(=O)n(C[C@H]3CCCO3)c2n1,20µM*,?
O=C(Nc1ccc2c(c1)OCO2)C1CCN(S(=O)(=O)Cc2ccccc2)CC1,2%,-9%
COc1ccc(OC)c(NC(=O)Cn2c(=O)n(-c3cccc(C)c3)c(=O)c3c2c2cc(C)ccc2n3C)c1,0%,2%
CCOc1ccccc1Nc1ncnc2c1c(-c1ccccc1)cn2-c1ccc(OC)cc1,1%,10µM*
Cc1c(Cc2ccccc2)c(=O)oc2c(C)c(OCC(=O)Nc3ccc(C#N)cc3)ccc12,-8%,13µM*
CCc1nc2ccccc2n1CCCCOc1ccc(C)cc1,-11%,6%
SMILES,Cruzain inh Det,Cruzain inh noDet
O=C(Nc1ccc(Cl)cc1)C(NS(=O)(=O)c1cccs1)c1ccccc1 (configuration not stated),-8%,-15%
COc1ccc2[nH]c3c(NCc4ccco4)ncnc3c2c1,18µM*,?
CCCCOc1ccc(N2C(=O)CC(N(CCc3ccccc3)C(=O)/C=C/C(=O)O)C2=O)cc1 (configuration not stated),0%,?
Cc1ccc(Cl)cc1N1CCN(C(c2ccc(F)cc2)c2nnc(-c3ccccc3)o2)CC1 (configuration not stated),-1%,6.3µM*
C=CCOc1ccc2cccc(/C=N/NC(=O)c3cc4cc([N+](=O)[O-])ccc4s3)c2c1,0%,6.3µM*
CCS(=O)(=O)c1c(Nc2ccc(F)c(Cl)c2)sc(C(=O)c2ccccc2)c1N,-13%,-11%
Cc1cccc(C(=O)Nc2sc3c(c2C#N)CCCCC3)c1,3%,?
Cc1cc2ccc(=O)oc2cc1OC[C@@H](O)C(C)(C)O,-16%,40µM*
COc1ccc(Cl)cc1-c1ccc(C(=O)O)s1,-15%,-20%
CC1=CC(=O)C2C(C)(C)CCC[C@@]2(C)[C@@]1(O)CCc1ccoc1 (some centres not stated),-7%,12%
Fc1ccc2[nH]c3c(NCCN4CCOCC4)ncnc3c2c1,?,20µM*
COc1ccccc1Nc1nc(-c2c(C)[nH]c3ccccc23)cs1,-5%,25µM*
